Reference: PubChem BioAssay (Tox21)
Results filed as inconclusive are left out. The source made the active and inactive calls. Unless noted, calls come from the whole dose curve; as a rule, active = well fitted curve in the direction sought with a large enough effect in the repeat runs; inconclusive = weak or mixed curves; inactive = no such curve, though single readings can be large; an effect the other way counts as inactive or inconclusive.

Tests used:
[1] = qHTS assay to identify small molecule antagonists of the glucocorticoid receptor (GR) signaling pathway - cell viability counter screen (AID 720693); note: nearly all actives have a fitted effect of over 55% in size
[2] = qHTS assay for identifying genotoxic compounds that show differential cytotoxicity against isogenic chicken DT40 cell lines with known DNA damage response pathways - wild type cell line (AID 743012); note: nearly all actives have a fitted effect of over 60% in size
In short: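 Using parental DT40 (300 cells/well), compounds delivered in DMSO incubate 40 h at 37 C/5% CO2. CellTiter-Glo reagent then stands 30 min at room temperature, and luminescence gives cell viability.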

[3] = qHTS assay to identify small molecule antagonists of the androgen receptor (AR) signaling pathway - cell viability counter screen (AID 743033; note: nearly all actives have a fitted effect of over 45% in size)
[4] = qHTS assay to identify small molecule antagonists of the androgen receptor (AR) signaling pathway using the MDA cell line - cell viability counter screen (AID 743041; note: nearly all actives have a fitted effect of over 45% in size)
In short: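 R1881-driven MDA-kb2 AR-luc cells, 3,000/well, were dosed with library compounds for 16 h; cell health came from CellTiter-Fluor fluorescence in the reporter wells.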

[5] = qHTS assay to identify small molecule antagonists of the thyroid receptor (TR) signaling pathway - cell viability counter screen (AID 743064); note: nearly all actives have a fitted effect of over 50% in size
In short: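 In rat pituitary GH3.TRE-Luc reporter cells co-exposed to compound and 1 nM T3 for 23.5 h, cytotoxicity was assessed with CellTiter-Fluor in the same wells, read by fluorescence.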

[6] = qHTS assay to identify small molecule antagonists of the estrogen receptor alpha (ER-alpha) signaling pathway - cell viability counter screen (AID 743074; calls by dose curve;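 note: HEK293 cells carrying ER-alpha-UAS-bla reporter stimulated with 17beta-estradiol; nearly all actives have a fitted effect of over 45% in size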)
[7] = qHTS assay to identify small molecule antagonists of the estrogen receptor alpha (ER-alpha) signaling pathway using the BG1 cell line - cell viability counter screen (AID 743081);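 note: compound given together with 17beta-estradiol as the ER stimulus; series mostly up to about 70 µM; nearly all actives have a fitted effect of over 45% in size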
[8] = biological target: Aromatase (Homo sapiens) (UniProt P11511); experiment: qHTS assay to identify aromatase inhibitors (AID 743083); note: series mostly up to about 70 µM; nearly all actives have a fitted effect of over 55% in size
Sequence of Aromatase (Homo sapiens) (P11511 whole entry, looked up): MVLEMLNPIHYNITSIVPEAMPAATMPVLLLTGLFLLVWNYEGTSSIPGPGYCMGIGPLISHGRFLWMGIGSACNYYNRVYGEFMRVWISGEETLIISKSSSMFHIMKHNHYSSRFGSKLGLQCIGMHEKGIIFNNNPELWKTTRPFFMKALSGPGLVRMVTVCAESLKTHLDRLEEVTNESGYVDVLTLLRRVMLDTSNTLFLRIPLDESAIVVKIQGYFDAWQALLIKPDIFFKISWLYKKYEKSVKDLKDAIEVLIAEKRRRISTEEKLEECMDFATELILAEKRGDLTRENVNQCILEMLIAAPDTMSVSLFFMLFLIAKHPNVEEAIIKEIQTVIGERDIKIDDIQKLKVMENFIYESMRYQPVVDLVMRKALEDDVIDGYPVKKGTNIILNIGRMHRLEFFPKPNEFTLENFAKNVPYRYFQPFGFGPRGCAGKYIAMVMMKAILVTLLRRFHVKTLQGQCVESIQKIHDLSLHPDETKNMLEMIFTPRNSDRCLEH

[9] = qHTS assay for identifying genotoxic compounds that show differential cytotoxicity against isogenic chicken DT40 cell lines with known DNA damage response pathways - Rad54/Ku70 mutant cell line (AID 743015); note: nearly all actives have a fitted effect of over 60% in size
[10] = biological target: Androgen receptor (Homo sapiens) (UniProt P10275); experiment: qHTS assay to identify small molecule antagonists of the androgen receptor (AR) signaling pathway (AID 743035; active = well fitted inhibition curve with a large enough effect in the signal ratio in the repeat runs, not every such curve was filed as active; the % refers to the signal ratio)
Sequence of Androgen receptor (Homo sapiens) (P10275 whole entry, looked up): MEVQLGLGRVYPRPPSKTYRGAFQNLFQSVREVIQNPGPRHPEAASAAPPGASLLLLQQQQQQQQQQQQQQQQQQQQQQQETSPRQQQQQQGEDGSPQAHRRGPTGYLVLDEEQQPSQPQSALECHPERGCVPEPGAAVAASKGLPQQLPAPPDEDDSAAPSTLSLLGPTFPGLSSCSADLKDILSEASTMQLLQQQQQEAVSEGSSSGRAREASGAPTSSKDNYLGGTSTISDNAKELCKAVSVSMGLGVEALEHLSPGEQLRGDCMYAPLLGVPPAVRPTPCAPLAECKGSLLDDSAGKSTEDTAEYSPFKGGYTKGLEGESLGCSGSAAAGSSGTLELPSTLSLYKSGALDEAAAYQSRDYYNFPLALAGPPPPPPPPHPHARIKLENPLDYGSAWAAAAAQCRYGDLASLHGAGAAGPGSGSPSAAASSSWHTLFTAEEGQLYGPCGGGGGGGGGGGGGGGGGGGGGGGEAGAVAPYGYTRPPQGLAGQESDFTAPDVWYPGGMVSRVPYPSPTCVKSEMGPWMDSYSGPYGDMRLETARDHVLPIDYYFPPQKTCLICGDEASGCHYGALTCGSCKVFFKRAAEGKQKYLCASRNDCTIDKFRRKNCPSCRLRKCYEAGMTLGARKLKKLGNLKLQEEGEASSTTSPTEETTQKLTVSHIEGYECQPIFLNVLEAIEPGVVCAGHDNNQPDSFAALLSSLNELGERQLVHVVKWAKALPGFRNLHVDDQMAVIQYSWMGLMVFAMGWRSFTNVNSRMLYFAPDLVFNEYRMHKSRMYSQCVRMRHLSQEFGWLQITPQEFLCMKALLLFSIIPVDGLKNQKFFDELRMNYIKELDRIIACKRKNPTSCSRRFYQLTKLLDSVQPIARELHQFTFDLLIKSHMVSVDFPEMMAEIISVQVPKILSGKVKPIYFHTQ
In short: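 Using qHTS, AR-UAS-bla GripTite HEK293 cells received compound, then R1881, and were cultured 16 h at 37C/5% CO2 before a 2 h room-temperature LiveBLAzer B/G FRET substrate step and fluorescence measurement.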

[11] = biological target: Androgen receptor (Homo sapiens) (UniProt P10275); experiment: qHTS assay to identify small molecule agonists of the androgen receptor (AR) signaling pathway using the MDA cell line (AID 743040; note: nearly all actives have a fitted effect of over 20% in size)
In short: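 After a 5 h incubation at 37C and 0% CO2, MDA-kb2 reporter cells were dosed with compounds in DMSO and kept 16 h under the same conditions. Luciferase activity was then read as luminescence with ONE-Glo.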

[12] = biological target: Androgen receptor (Homo sapiens) (UniProt P10275); experiment: qHTS assay to identify small molecule antagonists of the androgen receptor (AR) signaling pathway using the MDA cell line (AID 743042; note: nearly all actives have a fitted effect of over 55% in size)
In short: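 Antagonist mode: compounds plus R1881 agonist added to MDA-kb2 AR-luc cells, incubated 16 h at 37C. Luciferase reporter luminescence quantified, with multiplexed CellTiter-Fluor readout for cell viability.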

[13] = qHTS assay to identify small molecule antagonists of the thyroid receptor (TR) signaling pathway (AID 743065); note: nearly all actives have a fitted effect of over 55% in size; note: potency is the fitted concentration of half-maximal effect
In short: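 Antagonism measured as loss of luciferase signal in GH3 cells stably carrying a TRE-luciferase reporter, co-treated with compound and T3 (1 nM final) for 23.5 h at 37 C. Viability was read in the same well by CellTiter-Fluor.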

[14] = tested on: thyroid hormone receptor (rat, GH3 cells); experiment: qHTS assay to identify small molecule agonists of the thyroid receptor (TR) signaling pathway (AID 743066; calls by dose curve)
[15] = qHTS assay to identify small molecule antagonists of the estrogen receptor alpha (ER-alpha) signaling pathway using the BG1 cell line (AID 743080; calls by dose curve;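 note: BG1 cells stimulated with 17beta-estradiol alongside compound; series mostly up to about 70 µM; nearly all actives have a fitted effect of over 25% in size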)
In short: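 BG1Luc4E2, endogenous ER-alpha, 4xERE-luc; 5 d charcoal-stripped FBS, phenol red free; 24 h plating; cpd + 17beta-estradiol 21.5 h, 37 C/5% CO2; CellTiter-Fluor viability 30 min, then ONE-Glo luciferase 30 min RT.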

[16] = biological target: Estrogen receptor (Homo sapiens) (UniProt P03372); experiment: qHTS assay to identify small molecule antagonists of the estrogen receptor alpha (ER-alpha) signaling pathway (AID 743069; active = well fitted curve in the direction sought with a large enough effect in the signal ratio in the repeat runs, not every such curve was filed as active; the % refers to the signal ratio)
Sequence of Estrogen receptor (Homo sapiens) (P03372 whole entry, looked up): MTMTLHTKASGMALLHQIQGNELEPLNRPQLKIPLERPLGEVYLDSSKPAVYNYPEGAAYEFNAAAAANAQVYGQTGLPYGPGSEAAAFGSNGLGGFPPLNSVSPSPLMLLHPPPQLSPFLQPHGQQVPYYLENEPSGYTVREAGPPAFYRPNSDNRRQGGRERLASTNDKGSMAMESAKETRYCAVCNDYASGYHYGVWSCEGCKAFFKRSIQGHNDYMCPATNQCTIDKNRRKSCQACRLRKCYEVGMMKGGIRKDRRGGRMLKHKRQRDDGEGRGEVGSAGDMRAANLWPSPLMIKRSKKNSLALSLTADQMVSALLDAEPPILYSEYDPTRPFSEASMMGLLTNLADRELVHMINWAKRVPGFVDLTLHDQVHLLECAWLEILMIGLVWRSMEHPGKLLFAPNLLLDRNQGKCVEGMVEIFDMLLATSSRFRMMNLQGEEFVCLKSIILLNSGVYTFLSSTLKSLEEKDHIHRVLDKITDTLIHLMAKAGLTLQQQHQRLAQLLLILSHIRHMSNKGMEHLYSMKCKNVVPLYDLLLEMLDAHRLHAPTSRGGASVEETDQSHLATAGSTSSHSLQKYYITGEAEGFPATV
In short: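 Compound effects are measured against 17beta-estradiol stimulation in HEK293 cells with a UAS-controlled beta-lactamase reporter for ER-alpha. Exposure lasts 18 hr at 37C; LiveBLAzer B/G FRET substrate follows for 2 hr at room temperature.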

[17] = biological target: Estrogen receptor (Homo sapiens) (UniProt P03372); experiment: qHTS assay to identify small molecule agonists of the estrogen receptor alpha (ER-alpha) signaling pathway (AID 743075; calls by dose curve)
[18] = qHTS assay for identifying genotoxic compounds that show differential cytotoxicity against isogenic chicken DT40 cell lines with known DNA damage response pathways - Rev3 mutant cell line (AID 743014); note: nearly all actives have a fitted effect of over 55% in size
[19] = biological target: Androgen receptor (Homo sapiens) (UniProt P10275); experiment: qHTS assay to identify small molecule agonists of the androgen receptor (AR) signaling pathway (AID 743036; active = well fitted activation curve with a large enough effect in the signal ratio in the repeat runs, with a control signal flat, not every such curve was filed as active; the % refers to the signal ratio)
In short: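 Cell-based FRET reporter assay: HEK293 line with a UAS-beta-lactamase construct, compounds added in DMSO, 16 h exposure at 37C, then 2 h substrate step at room temperature and fluorescence intensity read.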

[20] = biological target: Estrogen receptor (Homo sapiens) (UniProt P03372); experiment: qHTS assay to identify small molecule agonists of the estrogen receptor alpha (ER-alpha) signaling pathway using the BG1 cell line (AID 743079); note: nearly all actives have a fitted effect of over 20% in size

Measured: Potency

CC(=O)Nc1ccc(OCC(O)CNC(C)C)cc1 (configuration not stated)
inactive: [1] | [2] | [3] | [4] | [5] | [6] | [7] | [8]

CC(C)NNC(=O)c1ccncc1
inactive: [1] | [2] | [9] | [3] | [10] | [11] | [12] | [5] | [13] | [14] | [6] | [15] | [7] | [8]

C[N+]12CCC(CC1)C(OC(=O)C(O)(c1ccccc1)c1ccccc1)C2 (configuration not stated)
inactive: [1] | [2] | [3] | [4] | [5] | [13] | [14] | [6] | [7]

Nc1ccncc1N
inactive: [1] | [2] | [3] | [4] | [5] | [13] | [14] | [6] | [7] | [8]

C=CCCC(=O)O
inactive: [1] | [2] | [3] | [4] | [5] | [13] | [14] | [16] | [6] | [17] | [15] | [7] | [8]

CC(C)(C#N)Nc1nc(Cl)nc(NC2CC2)n1
inactive: [1] | [2] | [18] | [3] | [4] | [5] | [13] | [14] | [6] | [7] | [8]

CNC(=O)Nc1ccc(Cl)c(Cl)c1
active: [13] 30.6 µM
inactive: [1] | [2] | [3] | [19] | [11] | [4] | [12] | [5] | [14] | [16] | [6] | [20] | [7] | [8]

CCCCCCC1CCC(=O)O1 (configuration not stated)
inactive: [1] | [18] | [9] | [3] | [4] | [5] | [13] | [14] | [16] | [6] | [17] | [20] | [15] | [7] | [8]

COc1cc(C(=O)NCc2ccc(OCCN(C)C)cc2)cc(OC)c1OC
inactive: [1] | [2] | [4] | [5] | [13] | [14] | [16] | [17] | [20] | [7] | [8]

[Ca+2]
inactive: [1] | [2] | [3] | [4] | [5] | [13] | [14] | [6] | [7] | [8]

CC(=O)c1ccc2ccccc2c1
inactive: [1] | [2] | [9] | [3] | [4] | [5] | [13] | [14] | [6] | [17] | [20] | [7] | [8]

O=C(c1ccccc1O)c1ccccc1O
inactive: [1] | [2] | [3] | [11] | [4] | [13] | [14] | [6] | [17] | [20] | [7]

CCN(CC#N)c1cccc(C)c1
inactive: [1] | [2] | [18] | [4] | [5] | [16] | [6] | [17] | [20] | [15] | [7] | [8]
